# Data from PubChem BioAssay.
# Entries with a potency or affinity are not part of this list. Calls of active or inactive are those of the source.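 How the source made its calls: active means fitted dose curve reaches 40% lysis signal rise at or below the highest valid concentration tested for that sample; inconclusive means flat fit between 30% and 70%, or poor curve fit; inactive means signal falls, stays flat within 30%, or no crossing.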
# Test: C. neoformans lysis by adenylate kinase leakage – AK release luminescence, cherry-picks, dose response (AID 687000);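 further: luminescent detection of adenylate kinase leaking from lysed yeast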
# Conditions: 4 h, 100% = twice the neutral-control signal; series mostly up to 15 µM
row,SMILES,outcome
1,C[C@H]1CCCCO[C@H](CN(C)C(=O)Nc2ccc(F)cc2)[C@@H](C)CN([C@@H](C)CO)C(=O)c2cc(NS(=O)(=O)c3ccc(Cl)cc3)ccc2O1,inactive
2,C[C@@H]1CN([C@@H](C)CO)C(=O)CCCn2cc(nn2)CO[C@@H]1CN(C)C(=O)NC1CCCC1,inactive
3,CNC(=O)C[C@H]1CC[C@H]2[C@@H](COc3ccc(NC(=O)Nc4cccc(C#N)c4)cc3C(=O)N2C)O1,inactive
4,CCC(=O)N(C)C[C@H]1Oc2cc(-c3ccccc3)ccc2S(=O)(=O)N([C@H](C)CO)C[C@H]1C,inactive
5,CCCNC(=O)Nc1ccc2c(c1)C(=O)N(C)C[C@H](OC)[C@@H](C)CN(C(=O)CC)[C@@H](C)CO2,inactive
6,O=C(CN1CCOCC1)N1CC[C@@H]2[C@@H](CO)Nc3ccc(-c4ccccc4F)cc3[C@@H]21,inactive
7,CN1C(=O)c2cc(NC(=O)Nc3ccc(Cl)cc3)ccc2OC[C@H]2O[C@@H](CC(=O)NCCN3CCCCC3)CC[C@@H]21,inactive
8,CC(C)NC(=O)Nc1ccc2c(c1)CC(=O)N([C@H](C)CO)C[C@H](C)[C@H](CN(C)S(=O)(=O)c1ccc(Cl)cc1)O2,inactive
9,COCC(=O)N(C)C[C@@H]1Oc2ncc(C#CCC3CCCC3)cc2C(=O)N([C@@H](C)CO)C[C@H]1C,inactive
10,CO[C@@H](CN(C)Cc1cc(F)ccc1F)[C@@H](C)CN([C@H](C)CO)S(=O)(=O)c1ccc(F)cc1,inactive
11,C[C@@H]1CN([C@H](C)CO)C(=O)c2cc(/C=C/c3ccccc3)cnc2O[C@@H]1CN(C)S(C)(=O)=O,inactive
12,Cc1cc(C)c(NC(=O)C2CCCN2CCO)c(C)c1 (centres undefined),inactive
13,CCCNC(=O)[C@@H]1[C@@H](CO)[C@@H]2Cn3c(cccc3=O)[C@H]1N2C(=O)Nc1cc(F)ccc1F,inactive
14,C[C@H]1CN([C@@H](C)CO)C(=O)c2cccc(NS(=O)(=O)c3cn(C)cn3)c2O[C@@H]1CN(C)CC1CCCCC1,inactive
15,Cc1ccc(C2=NN(C(=O)c3ccc(Br)o3)C(c3ccc(C)cc3)C2)cc1 (centres undefined),inactive
16,C[C@@H]1CN([C@@H](C)CO)S(=O)(=O)c2ccc(C#CC3CC3)cc2O[C@H]1CN(C)CC1CCOCC1,inactive
17,COCCNC(=O)C[C@H]1C=C[C@@H](NS(=O)(=O)c2ccc(C)cc2)[C@H](CO)O1,inactive

row,SMILES,outcome
1,C[C@@H]1CCCCO[C@H](CN(C)Cc2ccncc2)[C@@H](C)CN([C@@H](C)CO)C(=O)c2cc(NC(=O)Nc3ccccc3)ccc2O1,inactive
2,C[C@@H]1CN([C@@H](C)CO)C(=O)Cc2cc(NC(=O)Nc3cccc4ccccc34)ccc2O[C@@H]1CN(C)S(=O)(=O)c1cccs1,inactive
3,CNC[C@@H]1Oc2cc(Br)ccc2S(=O)(=O)N([C@H](C)CO)C[C@H]1C,inactive
4,C[C@@H]1CN([C@H](C)CO)S(=O)(=O)c2ccc(C#Cc3ccc(F)cc3)cc2O[C@H]1CN(C)C(=O)NC1CCCC1,inactive
5,CC1CCCCN1C(=O)CSc1nc(C2CC2)nc2c1cnn2-c1ccccc1 (centres undefined),inactive
6,O=C(c1cccc(Br)c1)N1CCN(c2ccccn2)CC1,inactive
7,CC(=O)NNC(=O)CSc1nnc(-c2ccccc2)c(-c2ccccc2)n1,inactive
8,C[C@H](CO)N1C[C@H](C)[C@H](CN(C)C(=O)Nc2ccc3c(c2)OCO3)Oc2ncc(-c3ccc(F)cc3)cc2C1=O,inactive
9,O=C(Nc1ccccc1)N1CCCCN2[C@H](CO)[C@@H](c3ccc(C#CC4CC4)cc3)[C@@H]2C1,inactive
10,CCCN1C[C@H](C)[C@@H](OC)CN(C)C(=O)c2cc(NC(=O)c3cccc(F)c3)ccc2OC[C@H]1C,inactive
11,CCC(=O)N[C@@H]1C=C[C@H](CC(=O)NCC2CCCCC2)O[C@H]1CO,inactive
12,O=C(C1CCOCC1)N1CC[C@@H]2[C@H]1c1cc(Br)ccc1N[C@@H]2CO,inactive
13,O=C(C[C@H]1CC[C@@H](NC(=O)c2ccc3c(c2)OCO3)[C@@H](CO)O1)NCc1ccc(F)cc1,inactive
14,O=C(C[C@H]1CC[C@H]2[C@@H](COC[C@@H](O)CN2C(=O)c2ccc(F)cc2)O1)N1CCOCC1,inactive
15,COc1cccc(-c2cn(CC[C@@H]3CC[C@H](NC(C)=O)[C@@H](CO)O3)nn2)c1,inactive
16,CC1=C(C(=O)OCc2ccccc2)C(c2ccccc2)NC(=O)N1 (centres undefined),inactive
17,CC(C)NC(=O)N1CC[C@@H]2[C@@H](CO)N(C)c3ccc(-c4cccc(F)c4)cc3[C@@H]21,inactive
